This is an account of results in PubChem BioAssay (Tox21).

Records with an inconclusive call do not appear. Activity calls are given as the source filed them. The call rests on the fitted dose curve; in most records, active means well fitted cell-killing curve with a large enough effect in the repeat runs; inconclusive means weak or mixed curves, or effect the other way; inactive means no such curve, though single readings can be large or run the other way.

The assay in a line: qHTS assay to identify small molecule antagonists of the glucocorticoid receptor (GR) signaling pathway - cell viability counter screen (AID 720693). Further: nearly all actives have a fitted effect of over 55% in size. To be noted: GR-bla HeLa viability, CellTiter-Glo luminescence, 18 h, with 5 nM dexamethasone present; series mostly up to 58.5 µM. Background: Quantitative high-throughput screening tests each substance at several concentrations.
With `O=C(O)Cc1ccccc1Oc1ccc(Cl)cc1Cl`, the outcome was inactive.

Take `CC(C)c1cc(C(C)C)cc(C(C)C)c1`: the call was inactive.

For `CN(C)CCc1c[nH]c2ccc(CS(=O)(=O)N3CCCC3)cc12`, the outcome was inactive.

With `CC(C)(O)c1ccc(C(C)(C)O)cc1`, the outcome was inactive.

In the case of `COc1cc2nc(N3CCN(C(=O)C4CCCO4)CC3)nc(N)c2cc1OC` (centres undefined), the molecule was called inactive.

With `Cc1cc(C)c(C)c(C)c1`, the result was inactive.

As to `Cc1ccc(S(=O)(=O)NC(=O)NN2CC3CCCC3C2)cc1` (centres undefined), the molecule was called inactive.

As for `CCCCCCCCCCCC(C)=O`, the call was inactive.

Turning to `CC[N+](C)(CC)CC`, the result was inactive.

Turning to `CC(=O)Oc1ccc(C(C)=O)cc1`, the molecule was classed as inactive.

With `CCN1CCN(C(=O)N[C@@H](C(=O)N[C@@H]2C(=O)N3[C@@H]2SC(C)(C)[C@H]3C(=O)O)c2ccccc2)C(=O)C1=O`, the outcome was inactive.

`CC1(C)CC(N)CC(C)(C)N1`: the molecule was called inactive.

Turning to `O=C(OOC(=O)c1ccccc1)c1ccccc1`, the molecule was classed as inactive.

Take `N#CC1(N)CCCCC1`: the outcome was inactive.

For the molecule `CC(=O)SCC(CC(=O)c1ccc(C)cc1)C(=O)O` (centres undefined), the call was inactive.

Turning to `COc1cc(C(=O)NC2CCCNC2)cc(OC)c1OC` (centres undefined), the outcome was inactive.

In the case of `C=COCCCCO`, the result was inactive.

In the case of `CC(C)=CCC/C(C)=C\C#N`, the outcome was inactive.

Take `CCCCCCCCS(=O)(=O)O`: the molecule was called inactive.

Consider `Cc1cc(N)no1`, for which the molecule was classed as inactive.

Turning to `CC1(C)S[C@@H]2[C@H](NC(=O)Cc3ccccc3)C(=O)N2[C@H]1C(=O)O` (tested in a mixture with another compound), the outcome was inactive.

Take `O=Cc1ccc(C(=O)O)cc1`: the molecule was classed as inactive.

With `CCC(C)(C)C`, the result was inactive.

Consider `O=C(c1ccccc1)c1cccc(O)c1`, for which the result was inactive.
